KCNH2 WT inh – blocks the wildtype human KCNH2 potassium channel | 0.37% of 340,000 active | U2OS, BacMam KCNH2, thallium flux FluxOr; active compounds read low | AID 720551 | activity change, % at 1.84 µM;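 active = maximum activity change below -70%; inconclusive = maximum activity change between -70% and -50%; inactive = maximum activity change above -50%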; note: % is set by controls: 0 for no effect and ±100 for the full control effect
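U2OS cells transduced with wild-type KCNH2 virus are loaded with FluxOr dye for 45 min, and thallium flux is measured in kinetic reads before and after stimulation buffer. Rate constants are normalized to DMSO controls.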
KCNH2 3.1 block – KCNH2 3.1 (human) potassium channel inhibition. 0.95% of 340,000 active. U2OS KCNH2 3.1, thallium flux FluxOr; active compounds read low. AID 720553. activity change, % (tested at about 1.8 µM);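 active = maximum activity change below -70%; inconclusive = maximum activity change from -70% to -50%; inactive = maximum activity change above -50%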;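 note: thallium influx rate constant from kinetic fluorescence after stimulation buffer; % is set by controls: 0 for no effect and ±100 for the full control effect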
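Normalized rate constant (relative to positive and negative DMSO controls) derived from a 2 min kinetic fluorescence read after stimulation; U2OS cells expressing the 3.1 isoform via virus at 1.77 x 10^8 /mL.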
VDR inhibitor – inhibitors of human vitamin D receptor; VDR-SRC2-3 peptide fluorescence polarization, 2 h; 0.93% of 400,000 active; Potency, µM, inactives show max response, negative = inhibition, actives largely listed as inhibitors; P11473; note: potency is the fitted concentration of half-maximal effect; % is set by controls: 0 for no effect and ±100 for the full control effect
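Signal is fluorescence polarization, reporting how far test compounds block the interaction of VDR with the SRC2-3 coregulator peptide after a 2 h room-temperature incubation.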
MBNL1 CUG block – inhibitors of human MBNL1 binding to CUG repeat RNA; 0.036% of 280,000 active; AID 2675; TR-FRET MBNL1-His/biotin-(CUG)12 binding, 665/545 ratio; Potency, µM (titrated, usually from 57.5 µM), inactives show at the highest dose activity change, negative = inhibition, most hits filed as inhibitors; Q9NR56; active = well fitted inhibition curve with a large enough effect in the signal ratio, with a control signal flat, not every such curve was filed as active; inconclusive = small, poorly fitted or top-dose-only effect, or effect the other way, or a change in a side signal; inactive = no such curve, though single readings can be large or run the other way; the % refers to the signal ratio; note: potency is the fitted concentration of half-maximal effect; % is set by controls: 0 for no effect and ±100 for the full control effect
Target sequence (Q9NR56 whole entry, looked up): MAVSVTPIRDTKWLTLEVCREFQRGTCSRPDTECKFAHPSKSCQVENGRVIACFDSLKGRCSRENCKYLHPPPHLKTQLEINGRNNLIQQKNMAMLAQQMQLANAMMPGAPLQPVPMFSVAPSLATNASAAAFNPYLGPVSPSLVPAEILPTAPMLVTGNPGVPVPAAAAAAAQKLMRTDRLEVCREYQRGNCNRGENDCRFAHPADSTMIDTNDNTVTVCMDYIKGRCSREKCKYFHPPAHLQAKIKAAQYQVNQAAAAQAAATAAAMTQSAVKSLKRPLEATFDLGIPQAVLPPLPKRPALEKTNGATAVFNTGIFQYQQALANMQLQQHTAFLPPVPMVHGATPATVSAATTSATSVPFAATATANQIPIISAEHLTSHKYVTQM
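TR-FRET between His-tagged MBNL1 and biotin-(CUG)12 RNA, detected with Tb anti-His antibody (0.055 ng/ul) and streptavidin-XL665 (5 nM), 60 min at room temperature. Compounds titrated 92 nM to 58 uM; 665/545 nm ratio normalized to buffer and complex controls.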
PLK1 PBD block – PLK1 (human) polo-box domain binding inhibition; AID 720504; Plk1 PBD binding of FITC phosphopeptide, fluorescence polarization; 2.8% of 360,000 active; P53350; Potency, µM, for inactives: max response, negative = inhibition, most hits filed as inhibitors; note: potency is the fitted concentration of half-maximal effect; series mostly up to about 57 µM; % is set by controls: 0 for no effect and ±100 for the full control effect; nearly all actives have a fitted effect of over 65% in size
CBFb RUNX1 block – blocks binding between human CBF-beta and RUNX1. AlphaScreen CBFb-His/RUNX1-biotin binding, biochemical. Potency, µM (top dose mostly 59.8 µM), inactives show top-dose activity, negative = inhibition, hits mostly inhibitors. 230,000 tested, under 10 active. AID 1477; note: % of control where 0% means no effect
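Compounds were screened at multiple concentrations against a preformed CBF-beta(His)/RUNX1(biotin) complex (30 nM of each) for 15 min at room temperature, followed by 90 min with nickel and streptavidin beads and AlphaScreen reading.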
* marks the source's active call; other numbers are inactive results; i = inactive; u = inconclusive; x = no result shown. This is a sample that favours compounds with a hit; in the whole collection about 3.8% have one here. Unless noted, calls come from the whole dose curve; as a rule, active = well fitted curve in the direction sought with a large enough effect; inconclusive = small, poorly fitted or top-dose-only effect, or another doubt; inactive = no such curve, though single readings can be large; an effect the other way counts as inactive or inconclusive.

SMILES	KCNH2 WT inh	KCNH2 3.1 block	VDR inhibitor	MBNL1 CUG block	PLK1 PBD block	CBFb RUNX1 block
CC1CCN(CCCCOc2ccc(C(=O)c3ccccc3)cc2)CC1	57	-41	-16%	2%	27µM*	-6%
Cc1noc(Cn2c(=O)c3cc4c(cc3n(CC(=O)Nc3ccc(C(C)C)cc3)c2=O)OCO4)n1	x	x	2%	x	x	x
O=C(NNC(=O)c1sccc1-n1cccc1)c1ccccc1	-8	1	-21%	2%	24µM*	16%
Cc1ccc(CCN2CC(C(=O)NCCCN3CCC(C)CC3)CC2=O)cc1 (stereo unspecified)	8	-6	u	-2%	27µM*	x
CCOC(=O)c1cc(CC)sc1NC(=O)c1ccc2c(c1)OCCO2	0	-2	-18%	2%	21µM*	14%
COc1cccc(C(Nc2ccccn2)c2oc(CO)cc(=O)c2O)c1 (stereo unspecified)	x	-5	u	-1%	21µM*	3%
Cc1ccc(CN2C(=O)C3(c4ccccc42)N(c2cccc(C(F)(F)F)c2)C(=O)CS3(=O)=O)cc1 (stereo unspecified)	x	x	-3%	x	x	x
CC1NC(=O)C(N)CNC(=O)C(C2CCN=C(N)N2)NC(=O)/C(=C/NC(N)=O)NC(=O)C(CNC(=O)CC(N)CCCN)NC1=O (stereo unspecified)	x	x	-5%	x	x	27%
CCN1CCc2c(sc(NC(=S)NC(=O)c3ccco3)c2C(N)=O)C1	-12	4	-11%	x	24µM*	-2%
Cc1cc(Oc2ccc(C#N)cc2)nc(NCc2ccccc2)n1	-9	-18	-22%	8%	2.7µM*	4%
N#CC1=C(N)NC(=S)C(C(N)=O)C1c1ccc(Cl)cc1Cl (stereo unspecified)	0	17	22µM*	2%	19µM*	-3%
O=C(/C=C/c1ccccc1)NC(NC(=S)Nc1ccc(Cl)cc1Cl)C(Cl)(Cl)Cl (stereo unspecified)	-6	6	u	13%	13µM*	-5%
COc1cccc(C2=NS(=O)(=O)N(C)C(C(=O)Nc3ccccc3SC)=C2)c1	x	x	-8%	x	x	x
Cc1ccc(S(=O)(=O)N2CCN(c3nc(-c4cccs4)nc4ncccc34)CC2)cc1	x	x	-12%	x	x	x
CC(C)C(=O)Nc1sc2c(c1C#N)CCCCC2	-6	2	-9%	3%	-12%	8%
COc1cc(/C=C2\C(=N)N3N=C(S(C)(=O)=O)SC3=NC2=O)cc(OC)c1OCCOc1ccccc1C	4	-9	u	3%	30µM*	x
Cc1ccc(-c2nc(CS(=O)(=O)CC(=O)NC3CCCCC3C)c(C)o2)cc1 (stereo unspecified)	2	4	-9%	5%	3%	-1%
Cc1nn(C)c(C)c1NC(=O)c1ccc(Cl)cc1	-3	11	-14%	0%	30µM*	-2%
Cc1cccc(-c2noc(CN(C(=O)c3ccc4c(c3)OCO4)C(C)C)n2)c1	-1	-4	-8%	-7%	27µM*	7%
COCCNC(=O)/C(C#N)=C/c1cc(Br)c(O)c(OC)c1	26	-21	-2%	10%	3%	5%
COc1ccccc1-n1c(N)c(C(N)=O)sc1=S	3	10	-5%	u	19µM*	-1%
COc1ccc(-c2cc(C(=O)NCCc3ccc(S(N)(=O)=O)cc3)c3ccccc3n2)cc1	8	-78*	-18%	x	-16%	-8%
c1ccc2[nH]c3cc4ncnc4cc3nc2c1	-3	-3	-13%	u	24µM*	13%
CC(C)CCn1c(O)c(N=Nc2ccccn2)c2ccccc21	2	-2	-13%	x	-5%	5%
CC1=CC(=Nc2c(C)n(C)n(-c3ccccc3)c2=O)C=CC1=O	x	x	x	u	x	-27%
SMILES	KCNH2 WT inh	KCNH2 3.1 block	VDR inhibitor	MBNL1 CUG block	PLK1 PBD block	CBFb RUNX1 block
COc1ccc(-c2ccnc3nc(-n4cccc4)nn23)cc1	0	14	-2%	14%	4%	9%
COc1ccc(NC(=O)C(NC(=O)/C=C\c2ccc3c(c2)OCO3)c2ccc(C)cc2)cc1 (stereo unspecified)	x	x	-18%	x	x	x
CCOC(=O)c1c(C)[nH]c(C(=O)/C(C#N)=C/c2ccc(OC(F)F)c(OC)c2)c1C	5	2	u	3%	4.7µM*	3%
COc1ccc(C2CC(=O)N(CC(=O)Nc3ccc(C)c(Cl)c3)c3ccccc3S2)cc1OC (stereo unspecified)	x	x	-3%	x	x	x
COc1ccc(C2=NS(=O)(=O)N(C)C(C(=O)Nc3ccc(C)cc3)=C2)cc1	-7	-4	-2%	u	2%	x
O=C(COc1ccccc1)Nc1nc(-c2ccncc2)cs1	3	23	-9%	1%	27µM*	x
Cn1nnnc1SCc1ccc(F)cc1	-26	-5	3%	-1%	-4%	4%
CC1CCc2onc(C(=O)Nc3ccc(Cl)cc3)c2C1 (stereo unspecified)	x	x	8%	x	x	x
Cc1ccccc1CN1CCc2c(OCC(=O)N3CCCCC3)cccc2C1=O	4	-5	-30%	2%	30µM*	11%
COC(=O)[C@H](CCSC)NC(=O)c1ccc(NC[C@@H](N)CS)cc1-c1ccccc1	x	x	10µM*	x	x	-26%
COc1ccc(-c2noc(N3CCC(C(=O)N4CCN(c5ccccc5F)CC4)CC3)n2)cc1	x	x	12%	x	x	x
CCn1c(SCC(=O)Nc2ccc3c(c2)OCCO3)nnc1-c1cccs1	-1	-81*	0%	-8%	-2%	0%
N#CC1=C(N)NC(=S)C(C(N)=O)C1c1ccccc1F (stereo unspecified)	-4	-1	4.5µM*	-5%	19µM*	4%
O=C(c1ccccc1)N1N=C(c2ccc(F)cc2)CC1(O)C(F)(F)F (stereo unspecified)	-2	-20	-6%	1%	-23%	x
Cc1ccc(-n2ncc3c(NCc4ccccc4)ncnc32)cc1Cl	x	x	10%	x	x	x
Cc1cccc(N2C(=O)c3cccc4cccc(c34)C2=O)c1	4	-11	-8%	u	-5%	x
COc1ccc(CCNC(=O)c2ccn[nH]2)cc1OC	0	0	-25%	-5%	3µM*	0%

From PubChem
